Screens (PubChem)
Mtb FBA inh = Mtb FBA enzyme inhibitors, primary screen, biochemical, fluorescence, strain H37Rv; purified M. tuberculosis FBA, fluorescence read-out; 360,000 compounds, 2.3% hits; inhibition, % at 1 µM; in the data active = inhibition above about 27%;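 also: 0% = vehicle and 100% = reference inhibitor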
Target sequence (P9WQA3 whole entry, looked up): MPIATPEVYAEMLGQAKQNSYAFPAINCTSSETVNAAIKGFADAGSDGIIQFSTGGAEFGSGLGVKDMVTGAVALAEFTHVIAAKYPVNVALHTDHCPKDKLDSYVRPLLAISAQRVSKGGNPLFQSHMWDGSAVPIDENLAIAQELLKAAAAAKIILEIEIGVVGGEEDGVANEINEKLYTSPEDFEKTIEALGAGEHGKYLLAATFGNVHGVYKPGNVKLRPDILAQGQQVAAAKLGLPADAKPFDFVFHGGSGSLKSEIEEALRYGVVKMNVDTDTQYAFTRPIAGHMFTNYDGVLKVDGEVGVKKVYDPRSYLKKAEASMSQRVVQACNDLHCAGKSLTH
PrPC TRFRET = inhibitors of human cell surface prion protein PrPC, primary screen, cell-based, TR-FRET; inhibition, % at 13.8 µM; AID 720596, 2013; TR-FRET read-out; 370,000 compounds, 0.43% hits; in the data active = inhibition above about 24%; also: 0% = median of the test wells and 100% = reference compound wells
GDH-TPI counter = GDH-TPI coupling enzyme inhibitors, primary screen, artefact control for M. tuberculosis FBA inhibitor project, biochemical, absorbance, full deck | GDH-TPI coupled enzyme counterscreen, NADH absorbance | inhibition, % at 4.8 µM | 360,000 compounds, 1.2% hits | AID 588335, 2011; in the data active = inhibition above about 30%;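 also: 0% = DMSO wells and 100% = wells lacking the enzyme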
Mtb hypoxia inh = PubChem AID 1159583. 300,000 compounds, 0.1% hits. M. tuberculosis hypoxia-regulated fluorescent reporter, fluorescence. fluorescence inhibition, % (concentration not given with the values); in the data active = fluorescence inhibition mostly above about 23%, no sharp cut-off; inactive = mostly below about 17%
PrP 5UTR inh = inhibition of PrP 5' UTR reporter expression; cell-based PrP 5' UTR mRNA reporter, plate reader; inhibition, % (test concentration not listed); AID 488862, 2010; 340,000 compounds, 0.35% hits; in the data active = inhibition above about 52%; also: 0 = median of the neutral control wells
Yp Topo-I inh = Yersinia pestis topoisomerase I inhibitors, primary screen, biochemical, cleavage product accumulation, plate reader, single point; activity, % at 10 µM; Y. pestis Topo-I cleavage product accumulation; DNA topoisomerase I (Yersinia pestis CO92); 360,000 compounds, 0.064% hits; AID 504884, 2011; in the data active = activity above about 50%, passing the limit was not always enough
* hit, by the source's call; . = no result given; + = active, no number. The list is not random: actives were taken first. Their share in the collection is about 3.8%.

SMILES	Mtb FBA inh	PrPC TRFRET	GDH-TPI counter	Mtb hypoxia inh	PrP 5UTR inh	Yp Topo-I inh
Cc1ccc(/C=N/NC(=O)c2cc3c(s2)CCCC3)o1	2.3	7.3	40.1*	.	-23.6	2.5
CSc1nnc(-c2cccn(Cc3ccccc3)c2=O)o1	130.7*	8.9	4.4	-3.8	-28.8	4.3
O=C(/C=C/c1ccccc1)NCC(=O)NN=Cc1ccccc1[N+](=O)[O-]	.	.	.	-8.0	.	.
Cc1c(C(=O)Nc2cccc(Cl)c2)c2ccccn2c1CCc1ccncc1	26.3	2.7	22.9	-2.1	-10.4	10.0
O=C(OCC#CCSc1nnc(-c2ccc([N+](=O)[O-])cc2)o1)c1cccs1	-0.6	-21.7	8.1	.	-7.2	-2.3
CCc1nc2ccc(C(=O)NCCCN3CCN(c4ccc(F)cc4)CC3)cc2nc1CC	4.1	-3.5	0.9	6.6	1.8	10.7
COC(=O)Cn1c(O)c(N=NC(=O)CNC(=O)c2ccncc2)c2ccccc21	0.7	-26.1	37.8*	-2.2	-0.8	-6.2
COc1ccc(-c2nnc(NC(=O)c3cc(C)on3)s2)cc1	1.8	4.5	35.2*	4.4	-5.4	-0.5
Cc1ccc2[nH]c(C(=O)NN=Cc3ccc([N+](=O)[O-])cc3)c(C)c2c1	.	.	.	10.1	.	.
CC(C)CC(=O)Nc1ccc2oc(-c3cccnc3)nc2c1	129.2*	-1.9	-1.9	9.4	-47.1	-7.5
O=C(N/N=C/c1ccc[nH]1)c1ccc(Cl)cc1	-1.2	4.8	39.0*	.	-21.7	-1.2
COc1ccccc1/C=C/C=N/n1c(-c2n[nH]c3c2CCC3)n[nH]c1=S	5.5	6.1	33.2*	.	.	1.9
C[N+]1([O-])C2CC(OC(=O)C(CO)c3ccccc3)CC1C1OC12 (stereo not drawn)	.	.	.	0.4	.	.
Cc1ccc(C=NNC(=O)c2csc(C)c2)o1	.	.	.	3.0	.	.
Cc1cc(SCC(=O)N2CCCC2=O)nc2c(C)cccc12	4.5	13.7	8.8	6.7	-0.6	-6.3
COc1ccc(C2CC(c3cccc(C(F)(F)F)c3)=NN2c2ccc(S(N)(=O)=O)cc2)cc1 (stereo not drawn)	+	-0.1	4.2	1.5	3.0	22.3
C#CCOCCOCCOCCNc1nc(N2CCOCC2)nc(N2CCN(C(=O)C(C(C)CC)n3cc(C(N)CC(C)C)nn3)CC2)n1 (stereo not drawn)	.	.	.	1.6	.	.
Cc1cc(C)c2nc(C)cc(Nc3ccc(C(=O)NCCO)cc3)c2c1	4.4	-20.8	58.6*	-0.1	-68.7	-12.1
COc1ccc(N(C)S(=O)(=O)c2cccc(C(=O)NC3CCCC3)c2)cc1	-0.3	13.7	1.2	.	-18.3	10.1
CNC(=O)c1ccc(Nc2nnc(-c3ccc(C(N)=O)cc3)c3ccccc23)cc1	1.4	-17.6	38.8*	-3.2	-13.0	1.8
Fc1cccc(/C=N/Nc2ccccn2)c1	-2.6	-2.1	48.8*	.	-94.4	-0.2
O=C(NCc1cccnc1)c1cnc2sccn2c1=O	21.2	3.6	41.3*	7.5	-54.8	6.6
COc1cc2c(cc1OC)-c1cc3ccc(OC)c(OC)c3c[n+]1CC2	-1.2	-45.9	59.4*	3.9	-5.8	-8.2
COc1ccc(-c2c(C#Cc3ccsc3)c3ccccc3n2C)cc1	2.9	-4.7	11.9	.	-53.0	-3.3
COc1ccc(/C=C/C(=O)Nc2ccc(C(N)=O)cc2)cc1OC	5.7	-1.6	53.1*	3.2	.	-3.2
CC(=O)Nc1ccc(/C=N/NC(=O)c2cccc(S(=O)(=O)N3CCOCC3)c2)cc1	1.2	-4.8	36.1*	.	-8.6	-4.9
O=C(NN=C/C=C/c1ccccc1)c1ccccn1	.	.	.	9.1	.	.
O=C(NCc1ccncc1)c1cccc(S(=O)(=O)N2CCc3ccccc32)c1	0.3	8.4	4.2	27.8*	-15.5	18.8
